Results on 2 compounds are retold here after PubChem BioAssay (EPA / NIEHS).

Active and inactive are the calls of the source. The calls were made as follows: active = hit-call score of the fitted dose curve at least 0.9, where 1 is the maximum; inactive = score below 0.9.

Read-out in experiment [1]: urokinase plasminogen activator (uPA), PLAU (gene 5328)
In words: BSK_KF3CT_uPA: BioMAP Diversity Plus: KF3CT Assay for urokinase plasminogen activator (uPA) Biomarker Activity (AID 2283075). Conditions: primary human keratinocytes with fibroblasts; actives raise or lower the signal. Put shortly: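 ELISA read-out of uPA 24 h after dosing human skin keratinocytes co-cultured with foreskin fibroblasts. Signal change fitted both ways relative to DMSO; sulforhodamine B on parallel cultures marks overt cytotoxicity.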

Read-out in experiment [2]: CD40, CD40 (gene 958)
Briefly: BSK_LPS_CD40: BioMAP Diversity Plus: LPS Assay for CD40 Biomarker Activity (AID 2283076). To be noted: primary human HUVEC with PBMC; actives raise or lower the signal. Put shortly: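 Primary human umbilical vein endothelial cells co-cultured with peripheral blood mononuclear cells, LPS-stimulated, were dosed with chemical and read 24 h later. CD40 levels were measured by ELISA and fitted bidirectionally against DMSO as negative control and baseline.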

Read-out in experiment [3]: E-selectin (Homo sapiens) (UniProt P16581)
Briefly: BSK_LPS_Eselectin: BioMAP Diversity Plus: LPS Assay for Eselectin Biomarker Activity (AID 2283077). To be noted: primary human HUVEC with PBMC; actives raise or lower the signal. A digest of the protocol:
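Human umbilical vein endothelial cells co-cultured with peripheral blood mononuclear cells under LPS stimulation; E-selectin measured by ELISA 24 h after chemical dosing. Activity fitted bidirectionally against DMSO as negative control and baseline.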

Read-out in experiment [4]: Interleukin-8 (IL8), CXCL8 (gene 3576)
Briefly: BSK_LPS_IL8: BioMAP Diversity Plus: LPS Assay for Interleukin-8 (IL8) Biomarker Activity (AID 2283078). Conditions: primary human HUVEC with PBMC; actives raise or lower the signal. A digest of the protocol: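 Human umbilical vein endothelial cells co-cultured with PBMC were stimulated with LPS; IL-8 levels were measured by ELISA 24 h after chemical dosing. Activity was fitted bidirectionally against DMSO as negative control and baseline.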

Experiment [5] can be described thus: BSK_LPS_SRB: Viability Assessment in the BioMAP Diversity Plus: LPS Assay (AID 2283079).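 Also: total protein by sulforhodamine B absorbance as a cytotoxicity measure; measured one day after compound addition.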 To be noted: primary human HUVEC with PBMC. Put shortly:
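Human umbilical vein endothelial cells co-cultured with PBMC (LPS system) were dosed for 24 h. Total protein was stained with 0.1% sulforhodamine B after 10% TCA fixation, read at 560 nm, and fitted bidirectionally against DMSO baseline.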

Read-out in experiment [6]: Interleukin-1 alpha (IL1a), IL1A (gene 3552)
In words: BSK_LPS_IL1a: BioMAP Diversity Plus: LPS Assay for Interleukin-1 alpha (IL1a) Biomarker Activity (AID 2283080). To be noted: primary human HUVEC with PBMC; actives raise or lower the signal. Put shortly:
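Human umbilical vein endothelial cells co-cultured with peripheral blood mononuclear cells were LPS-stimulated and exposed to test chemicals for 24 h. IL-1 alpha was quantified by ELISA, with bidirectional curve fitting against DMSO as the negative control and baseline.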

Read-out in experiment [7]: Monocyte Chemoattractant Protein-1 (MCP1), CCL2 (gene 6347)
In words: BSK_LPS_MCP1: BioMAP Diversity Plus: LPS Assay for Monocyte Chemoattractant Protein-1 (MCP1) Biomarker Activity (AID 2283081).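 Also: co-culture stimulated with LPS; secreted MCP-1 protein quantified by ELISA in culture supernatant.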 To be noted: primary human HUVEC with PBMC; actives raise or lower the signal. A digest of the protocol: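 HUVEC plus PBMC co-culture (human primary cells, LPS system) exposed to test chemical for 24 h; MCP-1 measured by ELISA. Bidirectional curve fitting against DMSO baseline; parallel SRB total-protein staining flags overt cytotoxicity.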

The nature of experiment [8]: BSK_LPS_PGE2: BioMAP Diversity Plus: LPS Assay for Prostaglandin E2 (PGE2) Biomarker Activity (AID 2283082). To be noted: primary human HUVEC with PBMC; actives raise or lower the signal. Put shortly: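 Primary human endothelial cells and blood mononuclear cells, co-cultured with LPS, receive test chemical; PGE2 ELISA follows at 24 h, with SRB-stained parallel cultures flagging cytotoxicity.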

Read-out in experiment [9]: Macrophage colony-stimulating factor (MCSF), CSF1 (gene 1435)
In words: BSK_LPS_MCSF: BioMAP Diversity Plus: LPS Assay for Macrophage colony-stimulating factor (MCSF) Biomarker Activity (AID 2283083). To be noted: primary human HUVEC with PBMC; actives raise or lower the signal. Put shortly: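 Human umbilical vein endothelial cells co-cultured with peripheral blood mononuclear cells were exposed to compound for 24 h. M-CSF levels were measured by ELISA, and bidirectional curve fitting used DMSO as the negative control and baseline.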

Read-out in experiment [10]: Tissue Factor, F3 (gene 2152)
Briefly: BSK_LPS_TissueFactor: BioMAP Diversity Plus: LPS Assay for Tissue Factor Biomarker Activity (AID 2283084). To be noted: primary human HUVEC with PBMC; actives raise or lower the signal. A digest of the protocol: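 Human umbilical vein endothelial cells co-cultured with peripheral blood mononuclear cells were dosed and stimulated with LPS. Cell-surface CD142 was quantified by ELISA at 24 h. Activity was fitted bidirectionally against DMSO baseline.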

Read-out in experiment [11]: Tumor necrosis factor (Homo sapiens) (UniProt P01375)
Briefly: BSK_LPS_TNFa: BioMAP Diversity Plus: LPS Assay for Tumour Necrosis Factor alpha (TNFa) Biomarker Activity (AID 2283085).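 As to AC50: TNFa protein level quantified by ELISA in the co-culture.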 To be noted: primary human HUVEC with PBMC; actives raise or lower the signal. A digest of the protocol: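 ELISA-based TNFa endpoint in a human endothelial–PBMC co-culture sampled 24 h post-exposure. Curves were fitted in both directions using DMSO as baseline of activity.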

Read-out in experiment [12]: Vascular cell adhesion molecule 1 (VCAM1), VCAM1 (gene 7412)
In words: BSK_LPS_VCAM1: BioMAP Diversity Plus: LPS Assay for Vascular cell adhesion molecule 1 (VCAM1) Biomarker Activity (AID 2283086). Conditions: primary human HUVEC with PBMC; actives raise or lower the signal. Put shortly: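 Measured by ELISA: VCAM-1 in LPS-activated HUVEC/PBMC co-cultures 24 h after treatment. Values reflect bidirectional fitting with DMSO as baseline.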

Read-out in a further experiment: CD38, CD38 (gene 952)
In words: BSK_SAg_CD38: BioMAP Diversity Plus: SAg Assay for CD38 Biomarker Activity (AID 2283087). Conditions: primary human HUVEC with PBMC; actives raise or lower the signal. A digest of the protocol: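 Measures CD38 on a human endothelial/PBMC co-culture driven by SEB and TSST-1, 24 h after compound exposure, using ELISA with fluorescence detection; DMSO defines baseline for bidirectional curve fitting.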

Read-out in experiment [13]: CD40, CD40 (gene 958)
In words: BSK_SAg_CD40: BioMAP Diversity Plus: SAg Assay for CD40 Biomarker Activity (AID 2283088). To be noted: primary human HUVEC with PBMC; actives raise or lower the signal. Put shortly: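 Human umbilical vein endothelial cells co-cultured with PBMC; CD40 levels measured by ELISA with fluorescence read-out 24 h after chemical dosing. Gain or loss of signal fitted bidirectionally against DMSO baseline.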

Read-out in experiment [14]: Monocyte Chemoattractant Protein-1 (MCP1), CCL2 (gene 6347)
Briefly: BSK_SAg_MCP1: BioMAP Diversity Plus: SAg Assay for Monocyte Chemoattractant Protein-1 (MCP1) Biomarker Activity (AID 2283090). Conditions: primary human HUVEC with PBMC; actives raise or lower the signal. A digest of the protocol:
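Values derive from bidirectional fitting of ELISA-measured MCP1 against DMSO controls. Readings were taken 24 h after dosing human vascular endothelial cells co-cultured with peripheral blood mononuclear cells under superantigen stimulation.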

Read-out in experiment [15]: E-selectin (Homo sapiens) (UniProt P16581)
In words: BSK_SAg_Eselectin: BioMAP Diversity Plus: SAg Assay for Eselectin Biomarker Activity (AID 2283091). To be noted: primary human HUVEC with PBMC; actives raise or lower the signal. A digest of the protocol:
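HUVEC co-cultured with PBMC, compound dosed then read at 24 h; E-selectin measured by ELISA. Activity fitted bidirectionally against DMSO as negative control and baseline.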

Read-out in experiment [16]: Monokine induced gamma interferon (MIG), CXCL9 (gene 4283)
Briefly: BSK_SAg_MIG: BioMAP Diversity Plus: SAg Assay for Monokine induced gamma interferon (MIG) Biomarker Activity (AID 2283092). Conditions: primary human HUVEC with PBMC; actives raise or lower the signal. A digest of the protocol: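 HUVEC plus human PBMC co-culture, chemicals dosed and MIG (CXCL9) quantified by ELISA at 24 h. Bidirectional curve fitting against DMSO as negative control and baseline, so both gain and loss of signal count as activity.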

The nature of experiment [17]: BSK_SAg_PBMCCytotoxicity: PBMC Cytotoxicity Assessment in the BioMAP Diversity Plus: SAg Assay (AID 2283093).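 Also: PBMC viability measured as Alamar Blue reduction fluorescence at 546/580 nm; fitted both ways against DMSO so a hit may be loss or gain of signal.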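 As to AC50: PBMC superantigen activated with SEB plus TSST-1 one hour after compound addition.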 To be noted: primary human HUVEC with PBMC. A digest of the protocol:
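Alamar Blue reduction (6 h, ex/em 546/580 nm) read after 90 h culture of PBMC pre-dosed 1 h then stimulated with SEB plus TSST-1, 20 ng/mL each. Gain or loss of signal fitted relative to DMSO.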

Read-out in experiment [18]: Interleukin-8 (IL8), CXCL8 (gene 3576)
Briefly: BSK_SAg_IL8: BioMAP Diversity Plus: SAg Assay for Interleukin-8 (IL8) Biomarker Activity (AID 2283094). To be noted: primary human HUVEC with PBMC; actives raise or lower the signal. A digest of the protocol: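 Primary human endothelial cells with PBMC, exposed 24 h; IL-8 determined by ELISA, analysed bidirectionally relative to DMSO.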

Experiment [19] in a line: BSK_SAg_Proliferation: Cell Proliferation Assessment in the BioMAP Diversity Plus: SAg Assay (AID 2283095).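 Also: relative cell number as total protein by SRB absorbance in sub-confluent culture.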 Conditions: primary human HUVEC with PBMC. A digest of the protocol: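 A human primary co-culture of umbilical vein endothelium and blood mononuclear cells receives compound; relative cell number is quantified at 96 h by SRB staining and 560 nm absorbance, with DMSO-referenced bidirectional curve fitting.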

Chain of E-selectin (Homo sapiens) (P16581 whole entry, looked up): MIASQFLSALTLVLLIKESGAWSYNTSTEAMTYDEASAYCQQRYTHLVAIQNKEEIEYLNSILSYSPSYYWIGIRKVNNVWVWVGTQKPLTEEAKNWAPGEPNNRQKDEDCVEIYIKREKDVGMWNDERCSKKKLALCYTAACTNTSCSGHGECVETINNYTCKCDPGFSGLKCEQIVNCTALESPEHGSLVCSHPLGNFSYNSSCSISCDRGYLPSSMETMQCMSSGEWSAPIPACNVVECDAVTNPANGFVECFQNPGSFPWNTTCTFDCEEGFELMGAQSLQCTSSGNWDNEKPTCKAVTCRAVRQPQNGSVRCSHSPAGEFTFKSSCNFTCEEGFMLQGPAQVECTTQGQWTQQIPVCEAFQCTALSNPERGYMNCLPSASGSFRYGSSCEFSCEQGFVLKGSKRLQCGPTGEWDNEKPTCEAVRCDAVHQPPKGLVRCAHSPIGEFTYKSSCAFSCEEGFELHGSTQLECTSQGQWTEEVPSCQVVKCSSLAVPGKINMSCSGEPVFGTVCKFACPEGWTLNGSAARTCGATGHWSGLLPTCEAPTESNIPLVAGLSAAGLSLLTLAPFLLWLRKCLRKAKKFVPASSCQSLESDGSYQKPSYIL
Chain of Tumor necrosis factor (Homo sapiens) (P01375 whole entry, looked up): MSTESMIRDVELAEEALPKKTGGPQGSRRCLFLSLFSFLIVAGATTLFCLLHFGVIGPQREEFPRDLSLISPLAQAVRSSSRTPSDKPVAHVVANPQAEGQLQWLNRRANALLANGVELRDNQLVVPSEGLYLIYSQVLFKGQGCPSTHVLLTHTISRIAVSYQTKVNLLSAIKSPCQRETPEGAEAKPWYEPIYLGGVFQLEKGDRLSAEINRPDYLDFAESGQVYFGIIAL

For `c1ccc2c(c1)ccc1ncccc12`, the result in experiment [1], in [3], in [4], in [8], in experiment [9] and in experiment [11] was inactive. The result in experiment [14], in [15], in experiment [16], in experiment [17], in experiment [18] and in experiment [19] was inactive. Further, the AC50 (as a rule, the concentration giving half of the maximal activity seen) with CD40, CD40 (gene 958) [2] is 20 µM (active); in experiment [5] it was 20 µM (active); in experiment [6] it was 20 µM (active); in experiment [7], 3.97 µM (active); in [10] it was 6.01 µM (active); in [12], 2.69 µM (active). The AC50 in the experiment with CD38, CD38 (gene 952) is 29.7 µM (active); with CD40, CD40 (gene 958) [13], 20 µM (active).

As for `O=C(Cl)c1cc(C(=O)Cl)cc(C(=O)Cl)c1`, the AC50 is 30.9 µM (active) in experiment [1]; 15.2 µM (active) in the experiment with CD40, CD40 (gene 958) [2]; 31.2 µM (active) in experiment [3]; 28.8 µM (active) in experiment [4]; 30.5 µM (active) in experiment [5]; 31 µM (active) in experiment [6]. For the same compound, the AC50 in experiment [7] was 29.9 µM (active); in experiment [9] it was 31.1 µM (active); in experiment [10] it was 33 µM (active); in experiment [11], 36.7 µM (active); in [12], 27.8 µM (active); with CD38, CD38 (gene 952), 28.9 µM (active). In addition, the AC50 with CD40, CD40 (gene 958) [13] was 30.3 µM (active); in experiment [14] it was 29.1 µM (active); in experiment [15] it was 36.6 µM (active); in [16] it was 34.2 µM (active); in experiment [17], 12.6 µM (active); in [18], 20 µM (active). The AC50 in [19] was 12.7 µM (active). Further, in experiment [8], the result was inactive.
